The values that follow come from PubChem BioAssay (NCI).

This is part of a sample that, as a whole, favours compounds with a hit. Of some 83,000 tested, about 20% had one in any assay.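 Testing used 96-well plates and a 48-hour single-concentration exposure. Example: -40 means 40% of the starting cells died.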 Unmarked numbers belong to inactive results. The source made the active and inactive calls. Rule for the calls: active = growth percent below 10; inactive = the rest.

Among the test systems are NCI-H23 lung; NCI-H226 lung; NCI-H322M lung; HOP-62 NSCLC; NCI-H460 lung; HOP-92 NSCLC; NCI-H522 lung; A549/ATCC NSCLC; 786-0 renal; COLO 205 colon; DU-145 prostate; K-562 leukemia; MALME-3M melanoma; MDA-MB-231 breast; RXF 393 renal; SF-268 CNS; SF-295 CNS; SF-539 CNS; UACC-257 melanoma; M14 melanoma.
Assay in all cases: NCI-60 one-dose screen, 48 h (100 = growth as untreated, 0 = no growth, -100 = all killed)
Conditions in all cases: 10 µM unless noted

Turning to `CN(C)c1ccc(N=Nc2ccc3ccccc3c2)cc1`, the growth in the test with NCI-H23 lung was 91.5%; in the test with NCI-H226 lung, 79.9%; in the test on NCI-H322M lung, 89.6%; with HOP-62 NSCLC it was 110%; with NCI-H460 lung it was 87.5%; with HOP-92 NSCLC, 82.1%. Besides, the growth with NCI-H522 lung is 71.7%; in the test with A549/ATCC NSCLC it was 92%; with 786-0 renal it was 122%; with COLO 205 colon, 73.7%; in the test with DU-145 prostate it was 98.9%; in the test with K-562 leukemia it was 82.6%. Besides, the growth in the test with MALME-3M melanoma is 101%; in the test with MDA-MB-231 breast it was 69.5%; in the test with RXF 393 renal, 97.7%; in the test on SF-268 CNS, 87.8%; in the test on SF-295 CNS, 107%; in the test with SF-539 CNS, 93%. The growth in the test on UACC-257 melanoma was 102%; in the test on M14 melanoma, 99.1%.
`O=C(Nc1ccc(F)cc1)c1ccccc1`: the growth was 108% with NCI-H23 lung; 104% in the test with NCI-H226 lung; 103% in the test on NCI-H322M lung; 109% with HOP-62 NSCLC; 105% with NCI-H460 lung; 119% with HOP-92 NSCLC. In addition, the growth in the test with NCI-H522 lung was 101%; in the test with A549/ATCC NSCLC it was 99.6%; in the test on 786-0 renal, 100%; in the test with COLO 205 colon it was 113%; in the test on DU-145 prostate, 104%; in the test with K-562 leukemia, 103%. Further, the growth is 98.8% with MALME-3M melanoma; 105% in the test on MDA-MB-231 breast; 116% with RXF 393 renal; 105% in the test with SF-268 CNS; 93.4% with SF-295 CNS; 99.3% with SF-539 CNS. For the same compound, the growth with UACC-257 melanoma was 107%; in the test with M14 melanoma, 106%.
As for `N#Cc1c(N2CCOCC2)nc(=S)[nH]c1-c1ccco1`, the growth with NCI-H23 lung was 74.5%; in the test on NCI-H226 lung, 63.2%; with NCI-H322M lung, 74.5%; in the test on HOP-62 NSCLC, 35.7%; in the test on NCI-H460 lung it was 50.1%; in the test on HOP-92 NSCLC, -11.6% (active). In addition, the growth in the test on NCI-H522 lung is 49.6%; in the test with A549/ATCC NSCLC, 83.6%; with 786-0 renal, 65.8%; in the test with COLO 205 colon it was 75.7%; in the test on DU-145 prostate, 79.2%; in the test on K-562 leukemia, 88.4%. Further, the growth was 2.17% (active) in the test on MALME-3M melanoma; 61.1% in the test with MDA-MB-231 breast; 71.3% in the test on RXF 393 renal; 77.3% in the test on SF-268 CNS; 47.4% with SF-295 CNS; 78.5% in the test on SF-539 CNS. The growth is 92.8% in the test on UACC-257 melanoma and 39.8% with M14 melanoma.
As to `CCN(CC)c1ccc2cc(C(Nc3ccc(C)cc3)c3nnnn3C(C)(C)C)c(=O)oc2c1` (stereo not given), the growth was 95.1% in the test with NCI-H23 lung; 85% in the test on NCI-H226 lung; 103% in the test on NCI-H322M lung; 103% in the test with HOP-62 NSCLC; 91.9% with NCI-H460 lung; 81% with HOP-92 NSCLC. Further, the growth was 82.8% with NCI-H522 lung; 85.4% in the test on A549/ATCC NSCLC; 96% in the test with 786-0 renal; 110% with COLO 205 colon; 105% with DU-145 prostate; 87.5% in the test on K-562 leukemia. The growth was 105% with MALME-3M melanoma; 84.5% with MDA-MB-231 breast; 87.3% with RXF 393 renal; 92.6% with SF-268 CNS; 102% in the test with SF-295 CNS; 103% in the test on SF-539 CNS. Moreover, the figures for the growth in the test with UACC-257 melanoma and in the test on M14 melanoma were 104% and 103%, respectively.
Turning to `Cc1ccc(NC(=S)/N=c2/n(-c3ccccc3)nc3n2CCN3C2=NCCN2)cc1`, the growth was 104% in the test with NCI-H23 lung; 92.3% in the test on NCI-H226 lung; 103% in the test on NCI-H322M lung; 92.7% in the test on HOP-62 NSCLC; 104% in the test on NCI-H460 lung; 75.3% in the test on HOP-92 NSCLC. Also, the growth was 96.7% in the test on NCI-H522 lung; 106% in the test with A549/ATCC NSCLC; 53.5% in the test on 786-0 renal; 106% in the test with COLO 205 colon; 111% with DU-145 prostate; 121% with K-562 leukemia. Also, the growth in the test on MALME-3M melanoma is 113%; in the test on MDA-MB-231 breast, 92.9%; in the test with RXF 393 renal it was 101%; in the test with SF-268 CNS it was 109%; with SF-295 CNS, 99.3%; with SF-539 CNS it was 102%. The growth with UACC-257 melanoma is 109%; in the test with M14 melanoma, 82.8%.
For `COc1cccc(-c2[nH]c(=S)ncc2C(=O)c2ccccc2)c1`, the growth in the test with NCI-H23 lung is 97%; in the test on NCI-H226 lung it was 102%; in the test on NCI-H322M lung, 99.9%; with HOP-62 NSCLC, 78.8%; in the test with NCI-H460 lung it was 91.9%; in the test with HOP-92 NSCLC, 102%. Moreover, the growth with NCI-H522 lung is 70.9%; in the test on A549/ATCC NSCLC it was 88.4%; with 786-0 renal it was 100%; in the test with COLO 205 colon, 84.7%; in the test with DU-145 prostate, 98.4%; in the test on K-562 leukemia, 35%. Moreover, the growth was 71% in the test on MALME-3M melanoma; 99.3% in the test with MDA-MB-231 breast; 90.6% with RXF 393 renal; 90% with SF-268 CNS; 68.6% in the test with SF-295 CNS; 84.9% in the test with SF-539 CNS. The growth was 97.3% in the test on UACC-257 melanoma and 61.9% in the test on M14 melanoma.
Turning to `CC(C)(C)c1cc(C(=O)N2CCC(C(=O)NCCN)CC2)cc(C(C)(C)C)c1`, the growth with NCI-H23 lung was 104%; in the test on NCI-H226 lung it was 81.3%; in the test on NCI-H322M lung it was 93.6%; in the test with HOP-62 NSCLC it was 97.5%; in the test with NCI-H460 lung, 100%; in the test on HOP-92 NSCLC, 85.1%. Also, the growth was 66% with NCI-H522 lung; 81% in the test on A549/ATCC NSCLC; 106% in the test with 786-0 renal; 98.9% in the test with COLO 205 colon; 116% with DU-145 prostate; 103% in the test on K-562 leukemia. Moreover, the growth in the test on MALME-3M melanoma was 95%; with MDA-MB-231 breast it was 90.9%; in the test with RXF 393 renal it was 98.5%; in the test with SF-268 CNS, 97.8%; in the test on SF-295 CNS, 101%; with SF-539 CNS it was 98.4%. Moreover, the growth with UACC-257 melanoma was 81%; in the test with M14 melanoma, 113%.
